Measured values as given in PubChem BioAssay AID1159580 (chemical genetic matrix, 2015).
Hit rate of the full screen: of about 5,500 compounds, about 2,000 (36%) were called active. Roughly 18% stayed inconclusive and do not appear here. Cut-off read from the data, not from the text of the source: active = normalized growth mostly below about 0.91 (no sharp cut-off); inconclusive = no clear call, values can overlap the other calls; inactive = mostly above about 0.92. The list shows a part of the results.

Test: chemical genetic growth profiling, strain panel (AID 1159580);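 note: tested at 20 µM; growth read once vehicle control cultures reached saturation at 30 °C; 1 = growth at the plate median or of vehicle wells; lower values mean less growth of the strain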
Settings: growth OD

Measured: normalized growth

CN(C)CCCO[C@H]1[C@@H](C(O)CO)OC2OC(C)(C)O[C@@H]21 (some centres not stated)
active: S. cerevisiae deletion strains, locus YKR001C, strain vps1, stronger effect = lower value 0.867 | S. cerevisiae deletion strains, locus YLR418C, strain cdc73, stronger effect = lower value 0.748 | S. cerevisiae deletion strains, locus YMR223W, strain ubp8, stronger effect = lower value 0.902 | S. cerevisiae deletion strains, locus YNL307C, strain MCK1, stronger effect = lower value 0.871 | S. cerevisiae deletion strains, locus YOR184W, strain ser1, stronger effect = lower value 0.872
inactive: S. cerevisiae deletion strains, locus YJR075W, strain HOC1, stronger effect = lower value 0.981 | S. cerevisiae deletion strains, locus YKL009W, strain mrt4, stronger effect = lower value 0.988 | S. cerevisiae deletion strains, locus YKL068W, stronger effect = lower value 0.99 | S. cerevisiae deletion strains, locus YKL085W, strain MDH1 (second series), stronger effect = lower value 1.01 | S. cerevisiae deletion strains, locus YKL085W, strain MDH1, stronger effect = lower value 1.01 | S. cerevisiae deletion strains, locus YKL160W, strain elf1, stronger effect = lower value 0.975 | S. cerevisiae deletion strains, locus YKL190W, strain CNB1, stronger effect = lower value 0.97 | S. cerevisiae deletion strains, locus YKR026C, strain gcn3, stronger effect = lower value 0.991 | S. cerevisiae deletion strains, locus YKR091W, strain srl3, stronger effect = lower value 0.98 | S. cerevisiae deletion strains, locus YLL001W, strain dnm1, stronger effect = lower value 0.94 | S. cerevisiae deletion strains, locus YLL026W, stronger effect = lower value 0.985 | S. cerevisiae deletion strains, locus YLL041C, strain sdh2, stronger effect = lower value 0.993 | S. cerevisiae deletion strains, locus YLR027C, strain aat2, stronger effect = lower value 0.997 | S. cerevisiae deletion strains, locus YLR039C, strain RIC1, stronger effect = lower value 0.993 | S. cerevisiae deletion strains, locus YLR058C, strain SHM2, stronger effect = lower value 0.985 | S. cerevisiae deletion strains, locus YLR102C, strain apc9, stronger effect = lower value 0.988 | S. cerevisiae deletion strains, locus YLR113W, strain HOG1, stronger effect = lower value 0.985 | S. cerevisiae deletion strains, locus YLR221C, strain rsa3, stronger effect = lower value 0.957 | S. cerevisiae deletion strains, locus YLR258W, strain gsy2, stronger effect = lower value 0.998 | S. cerevisiae deletion strains, locus YLR262C, strain YPT6 (second series), stronger effect = lower value 0.978 | S. cerevisiae deletion strains, locus YLR262C, strain YPT6, stronger effect = lower value 1.04 | S. cerevisiae deletion strains, locus YLR268W, strain sec22, stronger effect = lower value 0.945 | S. cerevisiae deletion strains, locus YLR320W, strain mms22, stronger effect = lower value 0.963 | S. cerevisiae deletion strains, locus YLR330W, strain CHS5, stronger effect = lower value 0.995 | S. cerevisiae deletion strains, locus YLR342W, strain FKS1 (second series), stronger effect = lower value 0.896 | S. cerevisiae deletion strains, locus YLR342W, strain FKS1, stronger effect = lower value 0.985 | S. cerevisiae deletion strains, locus YLR357W, strain rsc2, stronger effect = lower value 0.955 | S. cerevisiae deletion strains, locus YLR370C, strain arc18, stronger effect = lower value 0.977 | S. cerevisiae deletion strains, locus YLR371W, strain rom2, stronger effect = lower value 0.993 | S. cerevisiae deletion strains, locus YLR384C, strain iki3, stronger effect = lower value 0.972 | S. cerevisiae deletion strains, locus YML016C, strain PPZ1, stronger effect = lower value 0.979 | S. cerevisiae deletion strains, locus YML032C, strain rad52, stronger effect = lower value 0.945 | S. cerevisiae deletion strains, locus YML120C, strain ndi1, stronger effect = lower value 0.964 | S. cerevisiae deletion strains, locus YML124C, strain tub3, stronger effect = lower value 0.98 | S. cerevisiae deletion strains, locus YMR058W, strain fet3, stronger effect = lower value 0.975 | S. cerevisiae deletion strains, locus YMR078C, strain ctf18, stronger effect = lower value 0.969 | S. cerevisiae deletion strains, locus YMR125W, strain sto1, stronger effect = lower value 0.978 | S. cerevisiae deletion strains, locus YMR129W, stronger effect = lower value 0.993 | S. cerevisiae deletion strains, locus YMR205C, strain PFK2, stronger effect = lower value 0.961 | S. cerevisiae deletion strains, locus YMR231W, strain pep5, stronger effect = lower value 0.991 | S. cerevisiae deletion strains, locus YMR263W, strain SAP30, stronger effect = lower value 0.942 | S. cerevisiae deletion strains, locus YMR307W, strain GAS1, stronger effect = lower value 0.937 | S. cerevisiae deletion strains, locus YNL067W, strain RPL9B, stronger effect = lower value 0.974 | S. cerevisiae deletion strains, locus YNL071W, strain lat1, stronger effect = lower value 1.06 | S. cerevisiae deletion strains, locus YNL128W, strain TEP1, stronger effect = lower value 1 | S. cerevisiae deletion strains, locus YNL153C, strain GIM3, stronger effect = lower value 0.953 | S. cerevisiae deletion strains, locus YNL183C, strain NPR1, stronger effect = lower value 0.945 | S. cerevisiae deletion strains, locus YNL209W, strain ssb2, stronger effect = lower value 0.999 | S. cerevisiae deletion strains, locus YNL233W, strain BNI4, stronger effect = lower value 0.917 | S. cerevisiae deletion strains, locus YNL248C, strain rpa49, stronger effect = lower value 0.983 | S. cerevisiae deletion strains, locus YNL250W, strain rad50, stronger effect = lower value 0.936 | S. cerevisiae deletion strains, locus YNL271C, strain bni1, stronger effect = lower value 0.983 | S. cerevisiae deletion strains, locus YNL298W, strain CLA4, stronger effect = lower value 0.974 | S. cerevisiae deletion strains, locus YNL322C, strain KRE1 (second series), stronger effect = lower value 0.968 | S. cerevisiae deletion strains, locus YNL322C, strain KRE1, stronger effect = lower value 0.991 | S. cerevisiae deletion strains, locus YNR049C, strain mso1, stronger effect = lower value 0.971 | S. cerevisiae deletion strains, locus YNR052C, strain pop2, stronger effect = lower value 0.987 | S. cerevisiae deletion strains, locus YOL006C, strain TOP1, stronger effect = lower value 0.876 | S. cerevisiae deletion strains, locus YOL012C, strain htz1 0.444 | S. cerevisiae deletion strains, locus YOL147C, strain pex11, stronger effect = lower value 0.991 | S. cerevisiae deletion strains, locus YOR001W, strain rrp6, stronger effect = lower value 1.01 | S. cerevisiae deletion strains, locus YOR061W, strain CKA2, stronger effect = lower value 0.995 | S. cerevisiae deletion strains, locus YOR069W, strain VPS5, stronger effect = lower value 0.984 | S. cerevisiae deletion strains, locus YOR070C, strain gyp1, stronger effect = lower value 0.99 | S. cerevisiae deletion strains, locus YOR080W, strain dia2, stronger effect = lower value 0.968 | S. cerevisiae deletion strains, locus YOR083W, strain WHI5, stronger effect = lower value 0.953 | S. cerevisiae deletion strains, locus YOR106W, strain vam3, stronger effect = lower value 0.926 | S. cerevisiae deletion strains, locus YOR136W, strain idh2, stronger effect = lower value 0.966 | S. cerevisiae deletion strains, locus YOR144C, strain elg1, stronger effect = lower value 0.992 | S. cerevisiae deletion strains, locus YOR231W, strain MKK1, stronger effect = lower value 0.97 | S. cerevisiae deletion strains, locus YOR265W, strain rbl2, stronger effect = lower value 0.993 | S. cerevisiae deletion strains, locus YOR270C, strain vph1, stronger effect = lower value 0.925 | S. cerevisiae deletion strains, locus YOR290C, strain snf2, stronger effect = lower value 0.964 | S. cerevisiae deletion strains, locus YOR316C, strain cot1, stronger effect = lower value 0.988 | S. cerevisiae deletion strains, locus YPL051W, strain arl3, stronger effect = lower value 0.985 | S. cerevisiae deletion strains, locus YPL055C, strain LGE1, stronger effect = lower value 0.954 | S. cerevisiae deletion strains, locus YPL078C, strain atp4, stronger effect = lower value 0.973 | S. cerevisiae deletion strains, locus YPL106C, strain sse1, stronger effect = lower value 0.96 | S. cerevisiae deletion strains, locus YPL240C, strain hsp82, stronger effect = lower value 0.985 | S. cerevisiae deletion strains, locus YPL241C, strain CIN2, stronger effect = lower value 0.987 | S. cerevisiae deletion strains, locus YPL256C, strain CLN2, stronger effect = lower value 0.971 | S. cerevisiae deletion strains, locus YPR119W, strain clb2, stronger effect = lower value 0.992 | S. cerevisiae deletion strains, locus YPR141C, strain kar3, stronger effect = lower value 0.99 | S. cerevisiae deletion strains, locus YPR163C, strain tif3, stronger effect = lower value 0.986 | S. cerevisiae deletion strains, locus YPR167C, strain met16, stronger effect = lower value 0.992 | S. cerevisiae deletion strains, strain wtn01, stronger effect = lower value 0.922 | S. cerevisiae strains, strain wild type, stronger effect = lower value 0.909
